Molecules are shown by their SMILES. About 83,000 compounds went through this panel and 20% of them were active in at least one assay; those are over-represented in the sample as a whole.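 The test compound was applied at a single concentration to cells in 96-well plates for 48 hours, and percent growth was recorded.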 A number with no mark means an inactive call. Active and inactive are the calls of the source. The calls were made as follows: active = growth percent below 10; inactive = the rest.

The subject of the first assay is SK-MEL-28 melanoma. The assay can be described thus: NCI-60 one-dose screen, 48 h (100 = growth as untreated, 0 = no growth, -100 = all killed). To be noted: 10 µM unless noted.
On to `Cc1ccc2c(c1)n([O-])c1cc(Cl)ccc1[n+]2=O`, for which the growth is 133%.
On to `CN1/C(=C\C=C\C2=[N+](C)c3ccccc3C2(C)C)C(C)(C)c2ccccc21`, for which the growth is -25.4% (active).
On the same count and under the same terms, with `CC/C(=C(\c1ccccc1)c1ccc(OCCNC)cc1)c1ccccc1` the figure was -98.5% (active); with `CCN(CC)Cc1cc(Nc2c3ccc(Cl)cc3nc3c(C)cccc23)ccc1O`, -65.5% (active); with `C=CC[N+]1(CCO)CCN=C1CCCCCCCCCCCCC` (configuration not stated), -69.5% (active).
On the same count and under the same terms, with `N#Cc1ccc(NC(=O)Nc2ccc(Cc3ccc(NC(=O)Nc4ccc(C#N)cc4)cc3)cc2)cc1` the figure was 36.7%.
Still for that read-out and setting: the value for `CC1=NNC(=O)C1C` (configuration not stated) was 106%.
As to `COc1nc2c(cc1S(=O)(=O)c1ccccc1)CCc1c-2cnn1Cc1ccccc1`, the growth is 92.3%.
Still for that read-out and setting: with `O=C(/C=C\c1ccc2ccccc2n1)c1cc(Cl)ccc1O` the figure was 99.6%; with `CCc1ccc(C(c2ccc(CC)cc2)C(Cl)(Cl)CCl)cc1`, 92.4%.
On the same count and under the same terms, the value for `C=CCSc1nnc(-c2ccc(C(C)(C)C)cc2)n1-c1cccc(C(F)(F)F)c1` was 67.8%; that for `CSc1ncnc2c1ncn2C1CCCO1` (configuration not stated) was 141%.
Take `OCC1C2C=CC(C2)C1CO` (configuration not stated): the growth is 107%.
Still for that read-out and setting: with `Cc1ccc(/C=C2\Oc3cc(OCC(=O)c4ccc(Cl)cc4)ccc3C2=O)cc1` the figure was 48.4%.
On to `Cn1c2c(Cl)c(Cl)ccc2c2ccn3c(=O)c4ccccc4nc3c21`, for which the growth was 117%.
For the compound `CSc1[nH]c2ncnc(N)c2c1C#N`, the growth is 120%.
The same measure, in the same setting: with `CCN(CC)CCCC(C)NCCCNc1cccc2cccnc12` (configuration not stated) the figure was 123%; with `C=CC[N+]1(CC)CCN=C1CCCCCCCCCCCCCCCCC` (configuration not stated), -76.1% (active); with `CCN(CC)CCCNc1cc(OC)cc2nc3cc(Cl)ccc3nc12`, -79.1% (active).
Same read-out and setting: the value for `CCCCCCCCCCNC(=O)CCl` was 105%; that for `CCOC(=S)SCc1ccc(Cl)cc1` was 114%; that for `O=C(O)c1ccc2c(c1Sc1ccccc1)C(=O)c1ccccc1C2=O` was 139%.
The same measure, in the same setting: with `Cc1cc2c(cc1C)NC1=C(N2)OC(c2c3ccccc3cc3ccccc23)C1=O` (configuration not stated) the figure was 31.5%.
With `O=C(Nc1ccc(CN2CCOCC2)cc1)c1[nH]ncc1Nc1ncnc2sccc12`, the growth is 7.07% (active).
The same measure, in the same setting: the value for `CCOC(=O)C(C#N)C1CCCCC1` (configuration not stated) was 108%; that for `Nc1cccc(NC(=O)C(=O)Nc2cccc(N)c2)c1` was 103%; that for `CN(CC(=O)N(Cc1ccc(C2CCCCC2)cc1)c1ccc(C(=O)NO)cc1)S(=O)(=O)c1c(F)c(F)c(F)c(F)c1F` was 86.8%.
On to `CCN(CC)c1ccc(/C=C/C2=[N+](C)c3ccccc3C2(C)C)cc1`, for which the growth is 42.9%.
The same measure, in the same setting: with `CN(C)c1ccc(/C=C(\C#N)c2nc3ccccc3s2)cc1` the figure was 119%; with `CCN(CC)CC(O)CNc1c2ccc([N+](=O)[O-])cc2nc2cc(OC)c(OC)cc12` (configuration not stated), -11.9% (active); with `COc1nc2c(cc1S(=O)(=O)c1ccccc1)CCc1c-2cnn1-c1ccc(Cl)cc1`, 88.8%.
Consider `Cc1cc(-c2nc3ccccc3s2)ccc1NC(=O)COc1ccc(Cl)cc1`, for which the growth is 114%.
The same measure, in the same setting: with `N#Cc1c(N)nc(N)nc1Nc1ccc(Br)cc1` the figure was 110%.
For `CCN(CC)CC(C)(C)C(=O)/C=C/c1ccccc1`, the growth is 67.8%.
As to `CNc1cc2nc3cc(NC)c(C)cc3cc2cc1C`, the growth is 46%.
On the same count and under the same terms, the value for `O=C(COc1cccc(/C=C2/Oc3ccccc3C2=O)c1)Nc1nccs1` was 124%; that for `O=C(Cc1ccccc1)c1ccc(Cl)cc1` was 114%.
Same read-out and setting: the value for `O=C(O)c1cccnc1Br` was 112%.

In another assay the test system is SK-MEL-2 melanoma. Described as above. The following applies: 10 µM unless noted.
With `Cc1ccc2c(c1)n([O-])c1cc(Cl)ccc1[n+]2=O`, the growth is 92.5%.
For the compound `CN1/C(=C\C=C\C2=[N+](C)c3ccccc3C2(C)C)C(C)(C)c2ccccc21`, the growth is -56.6% (active).
Same read-out and setting: the value for `CC/C(=C(\c1ccccc1)c1ccc(OCCNC)cc1)c1ccccc1` was -90.5% (active).
On the same count and under the same terms, the value for `CCN(CC)Cc1cc(Nc2c3ccc(Cl)cc3nc3c(C)cccc23)ccc1O` was -73.2% (active); that for `C=CC[N+]1(CCO)CCN=C1CCCCCCCCCCCCC` (configuration not stated) was -64.2% (active); that for `N#Cc1ccc(NC(=O)Nc2ccc(Cc3ccc(NC(=O)Nc4ccc(C#N)cc4)cc3)cc2)cc1` was 12.8%.
Same read-out and setting: the value for `CC1=NNC(=O)C1C` (configuration not stated) was 99.8%.
As for `COc1nc2c(cc1S(=O)(=O)c1ccccc1)CCc1c-2cnn1Cc1ccccc1`, the growth was 74.3%.
The same measure, in the same setting: the value for `O=C(/C=C\c1ccc2ccccc2n1)c1cc(Cl)ccc1O` was -9.71% (active); that for `CCc1ccc(C(c2ccc(CC)cc2)C(Cl)(Cl)CCl)cc1` was 94.2%.
Same read-out and setting: with `C=CCSc1nnc(-c2ccc(C(C)(C)C)cc2)n1-c1cccc(C(F)(F)F)c1` the figure was 46.7%; with `CSc1ncnc2c1ncn2C1CCCO1` (configuration not stated), 99.3%; with `OCC1C2C=CC(C2)C1CO` (configuration not stated), 114%.
Same read-out and setting: the value for `Cc1ccc(/C=C2\Oc3cc(OCC(=O)c4ccc(Cl)cc4)ccc3C2=O)cc1` was 79.2%; that for `Cn1c2c(Cl)c(Cl)ccc2c2ccn3c(=O)c4ccccc4nc3c21` was 107%.
As to `CSc1[nH]c2ncnc(N)c2c1C#N`, the growth is 91%.
`CCN(CC)CCCC(C)NCCCNc1cccc2cccnc12` (configuration not stated): the growth was 112%.
Take `C=CC[N+]1(CC)CCN=C1CCCCCCCCCCCCCCCCC` (configuration not stated): the growth is -74% (active).
The same measure, in the same setting: the value for `CCN(CC)CCCNc1cc(OC)cc2nc3cc(Cl)ccc3nc12` was 3.9% (active).
With `CCCCCCCCCCNC(=O)CCl`, the growth is 85.7%.
The same measure, in the same setting: the value for `CCOC(=S)SCc1ccc(Cl)cc1` was 105%; that for `O=C(O)c1ccc2c(c1Sc1ccccc1)C(=O)c1ccccc1C2=O` was 90.5%; that for `CCN(CC)CC(C)Nc1ccc([N+](=O)[O-])c2sc3ccccc3c(=O)c12` (configuration not stated) was 26.8%.
Regarding `Cc1cc2c(cc1C)NC1=C(N2)OC(c2c3ccccc3cc3ccccc23)C1=O` (configuration not stated), the growth was 31%.
Same read-out and setting: with `O=C(Nc1ccc(CN2CCOCC2)cc1)c1[nH]ncc1Nc1ncnc2sccc12` the figure was 2.93% (active); with `CCOC(=O)C(C#N)C1CCCCC1` (configuration not stated), 107%; with `Nc1cccc(NC(=O)C(=O)Nc2cccc(N)c2)c1`, 97.6%.
Same read-out and setting: with `CN(CC(=O)N(Cc1ccc(C2CCCCC2)cc1)c1ccc(C(=O)NO)cc1)S(=O)(=O)c1c(F)c(F)c(F)c(F)c1F` the figure was 81.2%.
Still for that read-out and setting: with `CCN(CC)c1ccc(/C=C/C2=[N+](C)c3ccccc3C2(C)C)cc1` the figure was -1.48% (active); with `CN(C)c1ccc(/C=C(\C#N)c2nc3ccccc3s2)cc1`, 106%; with `CCN(CC)CC(O)CNc1c2ccc([N+](=O)[O-])cc2nc2cc(OC)c(OC)cc12` (configuration not stated), -48.7% (active).
For the compound `COc1nc2c(cc1S(=O)(=O)c1ccccc1)CCc1c-2cnn1-c1ccc(Cl)cc1`, the growth was 97.2%.
On the same count and under the same terms, the value for `Cc1cc(-c2nc3ccccc3s2)ccc1NC(=O)COc1ccc(Cl)cc1` was 104%; that for `N#Cc1c(N)nc(N)nc1Nc1ccc(Br)cc1` was 91.1%.
On to `CCN(CC)CC(C)(C)C(=O)/C=C/c1ccccc1`, for which the growth is 99.9%.
Same read-out and setting: the value for `CNc1cc2nc3cc(NC)c(C)cc3cc2cc1C` was 48.5%.
The same measure, in the same setting: the value for `O=C(COc1cccc(/C=C2/Oc3ccccc3C2=O)c1)Nc1nccs1` was -32.2% (active); that for `O=C(Cc1ccccc1)c1ccc(Cl)cc1` was 99%.
On to `O=C(O)c1cccnc1Br`, for which the growth was 99.6%.

The record behind these values is PubChem BioAssay (NCI).
